Shown is part of a subset that was picked to be rich in hits.
ERK EGF block: blocks ERK signaling stimulated by EGF; 130,000 compounds, 0.41% hits; HEK293-V1b, EGF-stimulated phospho-ERK AlphaScreen; Potency, µM (highest dose often 11.5 µM), inactives show top-dose activity change, negative = inhibition, hits mostly inhibitors; active = well fitted inhibition curve with a large enough effect;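 also: plate controls were stimulated vehicle wells for no effect and unstimulated vehicle basal for full effect; nearly all actives have a fitted effect of over 55% in size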
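V1b-HEK293, 1% FBS o/n; cpd 30 min 37C; EGF 25 nM final, 5 min; lyse 10 min; AlphaScreen beads 5 h RT. Normalized DMSO basal vs EGF max; Hill AC50.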
Active calls of the source: *; [ ] = remark or other dose. Potency is read from the fitted curve at half-maximal effect.

SMILES	ERK EGF block
CCCCCC[C@H]1C(=O)O[C@H](C)[C@H](NC(=O)c2cccc(NC=O)c2O)C(=O)O[C@@H](C)[C@@H]1OC(=O)CC(C)C	-25%
Cc1ccsc1C(=O)C1CCCN(Cc2ccccc2O)C1 (stereo unspecified)	-5%
CCN1C[C@]2(C)CC[C@H](O)[C@@]34[C@@H]5C[C@@H]6[C@@H](OC)C[C@@](O)(C5[C@H]6O)[C@@H](C[C@@H]23)[C@@H]14	-3%
COc1cc2c(cc1OC)[C@@H]1C(=O)c3ccc(OC)c(CC=C(C)C)c3OC1CO2 (stereo partly specified)	21%
C[C@H](CCC(=O)O)[C@H]1CC[C@@H]2[C@H]3CC[C@H]4C[C@@H](O)CC[C@@]4(C)[C@H]3CC[C@]21C	6%[25.7 µM]
CN1C2CCC1/C(=C/c1ccccn1)C(=O)/C2=C\c1ccccn1	14µM*
O=C(O)[C@@H]1CSC(c2cccnc2)N1 (stereo partly specified)	-9%
CN1[C@@H]2CC[C@H]1CC(O[C@@H](c1ccccc1)c1ccc(Cl)cc1)C2 (stereo partly specified)	-1%
N[C@@]1(C(=O)O)CC[C@H](C(=O)O)C1	-1%
Cc1ccccc1-n1c(/C=C/c2ccccn2)nc2ccccc2c1=O	-9%[57.5 µM]
c1ccc(-c2cc(-c3ccccc3)[n+](-c3ccccc3)c(-c3ccccc3)c2)cc1	22µM*
CC(=O)OC1C[C@@]2(C)C(c3ccoc3)C[C@H]3O[C@@]32[C@@]2(C)C(=O)C(O)=C3C(C)(C)C(=O)C=C[C@]3(C)C12 (stereo partly specified)	19%
COC[C@H]1OC(=O)c2coc3c2[C@@]1(C)C1=C(C3=O)[C@H]2CCC(=O)[C@@]2(C)C[C@H]1OC(C)=O	-4%
CCN1C[C@]2(COC(=O)c3ccccc3N3C(=O)C[C@H](C)C3=O)CC[C@H](OC)[C@@]34[C@@H]5C[C@H]6[C@H](OC)[C@H]5[C@](O)(C[C@@H]6OC)[C@@](O)([C@@H](OC)[C@@H]23)[C@@H]14	-4%
CN1Cc2c(ccc3c2OCO3)[C@@H]2[C@@H](O)Cc3cc4c(cc3[C@@H]21)OCO4	4%[25.7 µM]
CCCCC/C=C\C/C=C\CCCCCCCCCC(=O)NCCc1ccc(O)c(O)c1	-2%
CCCCCC[C@H]1C(=O)O[C@H](C)[C@H](NC(=O)c2cccc(NC=O)c2O)C(=O)O[C@@H](C)[C@H]1OC(=O)CC(C)C	-10%[25.7 µM]
CN(C)c1ccc(C=C2C(=O)NC(=S)NC2=O)cc1[N+](=O)[O-]	4%
COC(=O)C1(C)C=C2C(=C(C)C(=O)C2C)CN1 (stereo unspecified)	3%
C=C(C)CN1CC[C@@]23c4c5ccc(O)c4O[C@H]2c2[nH]c4ccccc4c2C[C@]3(O)[C@@H]1C5	-12%
C=C(C)CN1CC[C@]23c4c5ccc(O)c4O[C@H]2c2[nH]c4ccccc4c2C[C@@]3(O)C1C5	16µM*
NC(=NCCc1ccc(I)cc1)SCCCc1cnc[nH]1	2%
C=CCN1C[C@H](C)N([C@H](c2ccc(C(=O)N(CC)CC)cc2)c2cccc(O)c2)C[C@H]1C	-14%
OCC[n+]1c2ccccc2nc2ccc(N3CCOCC3)cc21	14µM*
COC(=O)C1=CO[C@@H](C)[C@@H]2CN3CC[C@]4(C(=O)Nc5c4ccc(OC)c5OC)[C@H]3C[C@H]12	-5%
SMILES	ERK EGF block
CCCC[N+]12C3CC(C(CC)[C@H]1O)[C@@H]1C(O)C4(C[C@@H]12)c1ccccc1N(C)C34 (stereo partly specified)	-4%
C[C@@H]1O[C@H](O[C@H]2C[C@@H](O)[C@@]3(CO)[C@H]4[C@@H](O)C[C@]5(C)[C@@H](C6=CC(=O)OC6)CC[C@]5(O)[C@H]4CC[C@]3(O)C2)[C@@H](O)[C@H](O)[C@@H]1O	-7%[25.7 µM]
C[n+]1c(-c2ccccc2)cc(-c2ccc(Cl)cc2)cc1-c1ccccc1	5%
ClC1=C(Cl)C(Cl)=C(Cl)C1=C/C=C/c1ccccc1	11µM*
C[C@@]12CC[C@H](O)C[C@@H]1CC[C@H]1[C@@H]2C[C@@H](O)[C@]2(C)[C@@H](C3=CC(=O)OC3)CC[C@]12O	-4%[25.7 µM]
CCC12C=CCN3CCC4(c5ccc(OC)cc5N(C)C4[C@@](O)(C(=O)OC)C1OC(C)=O)C32 (stereo partly specified)	41%
Cc1ccsc1C(=O)C1CCCN(Cc2sc(N(C)C)nc2Cl)C1 (stereo unspecified)	20µM*
O=C1C(Cl)=C(Cl)C(=O)C(Cl)=C1Cl	10µM*
C=C(C)C1CNC(C(=O)O)C1CC(=O)O (stereo unspecified)	4%
Cc1ccsc1C(=O)C1CCCN(Cc2cnc(N(C)C)s2)C1 (stereo unspecified)	-2%
Cc1cc(C=C2C(=O)NC(=S)NC2=O)c(C)n1-c1ccc2c(c1)OCO2	4%
O=C1NC(=S)NC(=O)C1=Cc1cccc2cc3ccccc3cc12	28µM*
CN(C)C1C(=O)C(C(N)=O)=C(O)[C@@]2(O)C(=O)C3=C(O)c4c(O)cccc4[C@@](C)(O)C3[C@H](O)C12 (stereo partly specified)	11%

Screening data from PubChem.
